Screens from PubChem BioAssay.
Most compounds without a hit are left out; they make up all but 6% or so of the library.
D3 ag: qHTS of D3 Dopamine Receptor Agonist: qHTS | D(3) dopamine receptor (Homo sapiens), P35462 | D3R DiscoveRx beta-arrestin cells, luminescence, 90 min | max activation, % | hit rate 0.58% among 410,000 | AID 652048, 2013; in the data active = max activation above about 30%; note: 0% is about no effect
Target sequence (P35462 whole entry, looked up): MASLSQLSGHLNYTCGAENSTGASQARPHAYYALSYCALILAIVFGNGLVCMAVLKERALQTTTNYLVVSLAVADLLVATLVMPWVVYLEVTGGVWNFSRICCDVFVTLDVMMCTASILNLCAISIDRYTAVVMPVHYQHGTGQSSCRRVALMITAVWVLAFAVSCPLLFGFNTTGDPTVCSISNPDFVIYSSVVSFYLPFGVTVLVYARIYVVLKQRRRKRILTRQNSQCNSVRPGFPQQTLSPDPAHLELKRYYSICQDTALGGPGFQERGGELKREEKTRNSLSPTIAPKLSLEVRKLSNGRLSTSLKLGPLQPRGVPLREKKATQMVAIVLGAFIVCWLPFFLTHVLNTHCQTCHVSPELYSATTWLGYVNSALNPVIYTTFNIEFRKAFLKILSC
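Agonist-mode cell screen: cells plated at 1500/well and incubated overnight at 37 °C, then exposed to library compounds for 90 min at 37 °C. Detection reagent was added for 30–60 min at room temperature, and luminescence was read.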
D1 antag: Antagonist of Human D 1 Dopamine Receptor: qHTS; D(1A) dopamine receptor (Homo sapiens), P21728; HEK293 TREx D1 cells, calcium flux, dopamine EC80; hits give low values; activity change, negative = inhibition, % at 10 µM; hit rate 3.2% among 360,000; in the data active = activity change below about -30%; note: % is set by controls: 0 for no effect and ±100 for the full control effect
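Antagonism measured as reduced calcium response to an EC80 dopamine addition following 180 s compound pre-read; cells were inducible HEK293 Trex D1 plated overnight at 30 C, read kinetically at 1 cycle/sec.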
D1 ag: Allosteric Agonists of the Human D1 Dopamine Receptor: qHTS; D(1A) dopamine receptor (Homo sapiens), P21728; hit rate 1% among 360,000; activation, % at 2 µM; HEK293 T-REx D1 cells, calcium flux, agonist mode; in the data active = activation above about 30%; note: 0% is about no effect
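Inducible HEK293 T-REx D1 cells, force-coupled to calcium signalling, were plated at 4000 cells/well with tetracycline and held overnight at 30 C. After no-wash calcium dye loading, compound-evoked calcium rise over 180 s flagged agonists.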
D1 potentiator: Potentiators of Human D1 Dopamine Receptor: qHTS. HEK293 TREx D1 cells, calcium flux, dopamine EC20 potentiation. potentiation, % at 10 µM. hit rate 0.036% among 360,000. AID 504651, 2011; in the data active = potentiation above about 30%; note: 0% is about no effect
DRD3 antagonist: qHTS of D3 Dopamine Receptor Antagonist: qHTS; hit rate 2.5% among 360,000; max response, negative = inhibition, %; D(3) dopamine receptor (Homo sapiens), P35462; D3R cells, DiscoveRx beta-arrestin luminescence, antagonist mode; hits give low values; in the data active = max response below about -50%; inconclusive = no clear call, values can overlap the other calls; note: % is set by controls: 0 for no effect and ±100 for the full control effect
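Cells expressing the human receptor were seeded at 1500 cells/well, incubated overnight at 37 degrees C in 5% CO2, then exposed to library compounds with dopamine controls for 90 minutes at 37 degrees C before luminescent detection.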
An asterisk follows results filed as active; ? = inconclusive; · = not tested or not shown; ! = repeats disagree.

SMILES	D3 ag	D1 antag	D1 ag	D1 potentiator	DRD3 antagonist
O=C(Nc1cc(C(F)(F)F)cc(C(F)(F)F)c1)c1cccn(Cc2ccccc2Cl)c1=O	1	39	2	-5	·
COc1ccc(Cl)cc1N=Cc1c(O)n(C)c(=O)n(C)c1=O	24	3	1	-8	-15
Cc1cc(OCC(=O)N2CCN(CCc3ccncc3)CC2)cc(C)c1Cl	-16	-2	4	1	·
Clc1cccc(CNCCc2ccc3c(c2)OCO3)c1	-19	-3	4	-7	?
Nc1ccc(N2CCN(Cc3ccccc3Cl)CC2)c(Cl)c1	-19	-8	8	-3	-57*
CCOP(=O)(OCC)O/C(=C/Cl)c1ccc(Cl)cc1Cl	2	·	·	·	·
COC(=O)C1C=C2c3cccc4[nH]cc(c34)CC2N(C)C1 (stereo unspecified)	·	-1	9	-8	·
Cc1cccc(CN2C(=O)CN=C(c3ccccc3)c3cc(Cl)ccc32)c1	-12	-4	2	0	·
COc1ccc(C(CNC(=O)Cc2ccc(Cl)c(Cl)c2)N2CCCCC2)cc1 (stereo unspecified)	-34	3	8	4	-67*
COC(=O)C1=C(c2ccc(OC)c(OC)c2)C[C@@H]2CC[C@H]1N2C(=O)NC(C)C	3	-42*	-2	6	39
C=C1C(=O)OC2CC(C)C3C=CC(=O)C3(C)C(O)C12 (stereo unspecified)	-26	·	·	·	-75*
O=C(N/N=C/c1c(O)n(CCC2=CCCCC2)c(=O)[nH]c1=O)c1ccccc1	-5	9	2	0	-68*
Cc1ccc2[nH]c(C)c(CCNCc3ccco3)c2c1	-10	2	11	-3	-25
CC(C)(C)N1C(=O)NC(=O)/C(=C\c2ccc3c(c2)CCN3CCCCl)C1=O	-16	-32*	1	-1	?
C=CCn1c(O)c(/C=C/C=Nc2ccccc2)c(=O)[nH]c1=O	4	-3	16	-3	31
Brc1ccc2c(c1)-n1nncc1CN(CC1CCCCC1)C2	-11	·	·	·	?
C[C@H]1CC[C@@H]2[C@@H](C)[C@H]3[C@H](C[C@H]4[C@@H]5CC=C6C[C@@H](O[C@@H]7O[C@H](CO)[C@H](O)[C@H](O[C@@H]8O[C@H](CO)[C@@H](O)[C@H](O)[C@H]8O)[C@H]7O[C@@H]7O[C@@H](C)[C@H](O)[C@@H](O)[C@H]7O)CC[C@]6(C)[C@H]5CC[C@]34C)N2C1	21	-10	96*	3	-20
CCOC(=O)c1ccc(NC(=O)c2c(O)[nH]c(=O)[nH]c2=O)cc1	1	-8	241*	-5	-19
CN1C(=O)C(=Cc2cn(CC(=O)N3CCCC3)c3ccccc23)C(=O)N(C)C1=O	-16	2	3	2	-12
CCN(CC)C(=O)[C@@H]1C=C2c3cccc4[nH]cc(c34)C[C@H]2N(C)C1	51*	·	·	·	·
CN1/C(=C\C=Nc2ccccc2)C(C)(C)c2ccccc21	1	-18	2	-3	32
C/C(=N\N=C(N)N)c1ccccc1	-24	-38*	1	-17	-17
COc1ccc2c(c1OC)CN1CCc3cc4c(cc3C1C2)OCO4 (stereo unspecified)	-2	-80*	1	-9	-106*
Nc1nc(N)c2nc(CNc3ccc(C(=O)N[C@@H](CCC(=O)O)C(=O)O)cc3)cnc2n1	6	·	·	·	·
O=c1[nH]c(=O)n(C2CCCCC2)c(O)c1/C=C/C=Nc1ccccc1	0	-1	175*	-9	1
SMILES	D3 ag	D1 antag	D1 ag	D1 potentiator	DRD3 antagonist
O=P(Nc1cccc(F)c1)(Oc1ccccc1F)Oc1ccccc1F	5	-37*	2	-6	37
O=C1c2ccccc2C(=O)C1C(=O)C(c1ccccc1)c1ccccc1	-5	·	·	·	·
Cc1cccc(C(C)c2cnc[nH]2)c1C (stereo unspecified)	8	·	·	·	·
C=CCn1c(O)c(C(C)=NCCN2CCCCC2)c(=O)[nH]c1=O	-6	-7	4	0	-65*
C[C@@H]1O[C@@H](O[C@@H]2C=C3CC[C@@H]4[C@H](CC[C@]5(C)[C@@H](c6ccc(=O)oc6)CC[C@]45O)[C@@]3(C)CC2)[C@H](O)[C@H](O)[C@H]1O	3	·	·	·	·
Cc1cc(N2CCCC2)ccc1C=C(C#N)C#N	5	-33*	32*	1	-5
Cc1cc(Br)c(NC(=O)CN2CC=C(c3ccccc3)CC2)c(Br)c1	1	-13	4	-1	4
COc1ccc(OC)c([C@@H](O)[C@H](C)N)c1	-8	·	·	·	·
COc1cc(/C=C/c2nc3ccccc3c(=O)n2-c2ccc(Br)c(C)c2)ccc1O	-4	0	17	0	·
Cc1cccc(-n2c(CC3C(=O)Nc4ccc(C)cc43)nc3ccccc3c2=O)c1 (stereo unspecified)	10	8	1	-1	·
Nc1ccccc1N=Cc1c(O)n(CCC2=CCCCC2)c(=O)[nH]c1=O	-10	-10	0	-2	-87*
C[N+]1([O-])[C@@H]2CC[C@H]1CC(OC(=O)C(CO)c1ccccc1)C2 (stereo partly specified)	-5	·	·	·	·
CN(C)c1ccc(CN2CC=C(c3ccc(F)cc3)CC2)cc1	-60	-20	5	-6	-88*
CC(C)(C)NCC(O)c1cc(Cl)c(N)c(C(F)(F)F)c1 (stereo unspecified)	-13	·	·	·	·
O=C1NCN(c2ccccc2)C12CCN(CC1COc3ccccc3O1)CC2 (stereo unspecified)	-24	·	·	·	·
CCOC(=O)C(O)(c1ccc(NC(=S)NC(=O)c2ccc(Cl)cc2Cl)c(C)c1)C(F)(F)F (stereo unspecified)	14	-35*	54*	-10	-11
COc1ccccc1N1CCN(Cc2cc(C)c(C)cc2O)CC1	-16	-5	0	-8	-84*
CC(=O)c1cn(Cc2ccccc2C#N)c2ccccc12	2	-34*	15	-5	-2
CN1CCc2nc(SCc3ccccc3Br)c(C#N)cc2C1	-11	-35*	2	-1	-81*
Cc1[nH]c2ccccc2c1CCNCc1ccco1	-8	-41*	11	-3	-6
CC[C@@H](CO)NC(=O)[C@@H]1C=C2c3cccc4[nH]cc(c34)C[C@H]2N(C)C1	33*	·	·	·	-17
CCOC(=O)CC(SP(=S)(OC)OC)C(=O)OCC (stereo unspecified)	-12	·	·	·	·
CC(C)Cc1nc2cccnc2n1C1CCNCC1	6	3	1	0	·
O=c1oc2ccccc2c(O)c1C(CC(O)c1ccc(-c2ccc(Br)cc2)cc1)c1ccccc1 (stereo unspecified)	8	·	·	·	·
COC(=O)C1=C(c2ccc(F)cc2F)C[C@@H]2CC[C@H]1N2C(=O)NCc1ccco1	41*	2	-1	4	?
